SMILES strings stand for the structures. The panel holds about 83,000 compounds, 20% with a hit somewhere; the sample as a whole holds those more often.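 Growth was measured after 48 h exposure to one concentration of compound in 96-well plates. Values under 10 count as active.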 Values without a mark were called inactive. Calls of active or inactive are those of the source.

This experiment concerns SW-620 colon. Briefly: NCI-60 one-dose screen, 48 h (100 = growth as untreated, 0 = no growth, -100 = all killed). The settings on record: 10 µM unless noted. The procedure: Growth inhibition of the SW-620 human tumor cell line is measured as a screen for anti-cancer activity. Cells are grown in 96 well plates and exposed to the test compound for 48 hours. Compounds are tested at a single concentration, which is 10^-5 M for most compounds. The reported endpoint is percent growth (GI% or GIPRCNT), where numbers from 0 - 100% represent growth inhibition, and numbers from -100% - 0 represent cell death. For example, a value of 40 represents 60% growth inhibition. A value of 0 means no net growth occurred over the course of the experiment. A value of -40 indicates 40% of cells at the beginning of the experiment died by the end of the experiment. A value of -100 means all cells are dead at the end of the experiment.
NCI-60 Human Tumor Cell Lines Screen was performed using the standard one-dose NCI protocol, which is described in more detail at https://dtp.cancer.gov/discovery_development/nci-60/default.htm.
Compounds with GIPRCNT values below 10 were considered active. Activity score was based on GIPRCNT using the following formula: […]
Score is 0 for GIPRCNT values of 100 or above, 50 for GIPRCNT values of 0, and 100 for GIPRCNT values of -100.
Regarding `O=C(CCCN1CCC2(CC1)C(=O)NCN2c1ccc(F)cc1)c1ccc(F)cc1`, the growth is 106%.

On to `O=[N+]([O-])c1cccc([As]=[As]c2cccc([N+](=O)[O-])c2)c1` (stereo not given), for which the growth is -68.8% (active).

On to `CC1(C)N=C(N)N=C(N)N1c1ccc(CCCCc2ccc(S(=O)(=O)F)cc2)cc1`, for which the growth is 19.4%.

For `CC1(C)N=C(N)N=C(N)N1c1ccc(CCCCc2ccc(S(=O)(=O)F)cc2)c(Cl)c1`, the growth is 17.2%.

Consider `CCOC(=O)c1cnc(SCc2ccc(Cl)c(Cl)c2)nc1N1CC1`, for which the growth was 33.8%.

Consider `CCCCNCCc1ccccn1`, for which the growth is 103%.

As to `CC1CC=CCC12C(=O)NC(=S)NC2=O` (stereo not given), the growth was 104%.

Take `O=CC(Br)C(Br)c1ccccc1` (stereo not given): the growth is 19.5%.

`CC1(C)N=C(N)N=C(N)N1c1ccc(CCCCc2ccc(Cl)cc2S(=O)(=O)F)c(Cl)c1`: the growth is 11.9%.

Regarding `CC[C@@]1(C2O[C@@H](C3O[C@@](O)(CC)[C@H](C)C[C@@H]3C)C[C@@H]2C)CC[C@H]([C@]2(C)CCC3(C[C@H](O)[C@@H](C)[C@@H]([C@H](C)[C@@H](OC)[C@H](C)C(=O)O)O3)O2)O1` (stereo not given in full), the growth was 11.3%.

Consider `C1CN1c1nc(N2CC2)nc(N2CC2)n1`, for which the growth was 51.8%.

With `CCCCCN(CCCCC)CC(O)c1ccc(C)c(Cl)c1` (stereo not given), the growth was 103%.

Take `O=C(O)C1[O][Sb][O]C1C(=O)O` (stereo not given): the growth is 117%.

Take `O=C(C(=O)N1CCCC1)c1cn(CCCCCn2cc(C(=O)C(=O)N3CCCC3)c3ccccc32)c2ccccc12`: the growth is 91.9%.

Take `C[CH2][Pb]([CH2]C)([CH2]C)[O]C(=O)COC`: the growth is -28.3% (active).

Regarding `CC(/C=N/N=C(N)N)=N/N=C(N)N`, the growth is 98.5%.

As to `O=C(O)c1nn(Cc2ccc(Cl)cc2)c2ccccc12`, the growth was 105%.

Consider `C[C@]12CC[C@@H]3C4=C(CC[C@H]3[C@@H]1CC[C@@H]2O)CC(=O)CC4`, for which the growth was 102%.

Consider `C1CNC2CCCC2C1` (stereo not given), for which the growth is 103%.

As for `C[C@]12C[C@H](O)[C@H]3[C@@H](CCC4=CC(=O)CC[C@@]43C)[C@@H]1CC[C@@H]2O`, the growth is 107%.

In the case of `CC(C)C1c2ccc(O)cc2Oc2nc(N)c(C#N)c(N)c21` (stereo not given), the growth was 115%.

Take `Nc1ccc([N+](=O)[O-])c2c1Oc1ccccc1O2`: the growth was 104%.

With `C[CH2][Sn]([CH2]C)([CH2]C)[NH]S(=O)(=O)c1ccc(C)cc1`, the growth is 101%.

In the case of `CN(Cc1cccnc1)N=O`, the growth is 98.2%.

For `CC[C@@H](C)/C=C(C)/C=C/C(=O)c1c(O)c(-c2ccc(O)cc2)cn(O)c1=O`, the growth is 20.2%.

For the compound `CCC(CC)(c1ccccc1)C(OC(N)=O)c1ccccc1` (stereo not given), the growth was 81%.

With `N#CC1=C(N)Oc2cc3c(cc2C1c1cccs1)OCO3` (stereo not given), the growth was 26.3%.

For the compound `CC(C)CCC[C@@H](C)[C@H]1CC[C@H]2[C@@H]3CC=C4C[C@@H](OC(=O)Cc5ccc(N(CCCl)CCCl)cc5)CC[C@]4(C)[C@H]3CC[C@]12C`, the growth was 109%.

`CC12CCC3C(CC=C4CC(O)CCC43C)C1C/C(=C\N1CCOCC1)C2=O` (stereo not given): the growth is 105%.

As to `OB([O][Hg][c]1ccccc1)[O][Hg][c]1ccccc1`, the growth was -48.9% (active).

As for `OC1CCCCC1N1CCC(c2ccccc2)CC1` (stereo not given), the growth is 99.3%.

Turning to `COC(C)(C)CCC[C@H](C)C/C=C/C(C)=C/C(=O)OC(C)C`, the growth is 105%.

As for `CNC(=O)Oc1ccccc1`, the growth was 101%.

For the compound `COc1cc(C2(C#N)CCN(C)CC2)cc(OC)c1OC`, the growth was 97.3%.

`CCOc1cc(/C=N\Nc2nnc(C)n2N)c(C)cc1N(CCCl)CCCl`: the growth was 10.4%.

For `Oc1ccccc1OB(Oc1ccccc1O)N(CCCl)CCCl`, the growth is 82.9%.

In the case of `COc1ccc(C(=O)c2ccc([As]=O)cc2)cc1` (stereo not given), the growth was -64.4% (active).

For the compound `CC(C)(C)NCC(O)c1ccccc1Cl` (stereo not given), the growth was 22%.

Take `CN1CCN(C(=O)COc2ccc(/C=C3\CC4C5CC=C6CC(Cl)CCC6(C)C5CCC4(C)C3=O)cc2)CC1` (stereo not given): the growth was 40.4%.

As to `CN=C(NN)NN`, the growth is 107%.

These data come from PubChem BioAssay (NCI).
